According to PubChem BioAssay (NCATS):
“And” between values parts separate entries of the source, which are not always exact repeats. Equal entries are not always repeated. Unmarked numbers belong to inactive results. Inconclusive results are not listed. Entries that show only a call come without a potency. The source made the active and inactive calls. Unless noted, calls come from the whole dose curve; as a rule, active = well fitted curve in the direction sought with a large enough effect; inconclusive = small, poorly fitted or top-dose-only effect, or another doubt; inactive = no such curve, though single readings can be large; an effect the other way counts as inactive or inconclusive.

Tests used:
[1] = AP1 Signaling Pathway (AID 357; active = well fitted curve in either direction with a large enough effect, not every such curve was filed as active;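 note: ME-180 reporter cells stimulated with EGF at its EC50 level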); settings: ME-180 AP-1-bla reporter, EGF-induced, beta-lactamase ratio, 5 h; at 7.69 µM (top of the series) unless noted
Summary of the method: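 Beta-lactamase reporter under AP-1 response element, ME-180 background. Stimulus: EC50 EGF. Compound exposure 5 h, 37 °C. Detection: CCF4, 2.5 h RT, 460/530 nm. Values: AC50 from titration.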

[2] = target: Cytochrome P450 1A2 (Homo sapiens) (UniProt P05177); assay: p450-cyp1a2 (AID 410; calls by dose curve; note: potency is the fitted concentration of half-maximal effect); settings: recombinant CYP1A2, luciferin-ME demethylation, luminescence; series mostly up to 11.4 µM
Sequence of Cytochrome P450 1A2 (Homo sapiens) (P05177 whole entry, looked up): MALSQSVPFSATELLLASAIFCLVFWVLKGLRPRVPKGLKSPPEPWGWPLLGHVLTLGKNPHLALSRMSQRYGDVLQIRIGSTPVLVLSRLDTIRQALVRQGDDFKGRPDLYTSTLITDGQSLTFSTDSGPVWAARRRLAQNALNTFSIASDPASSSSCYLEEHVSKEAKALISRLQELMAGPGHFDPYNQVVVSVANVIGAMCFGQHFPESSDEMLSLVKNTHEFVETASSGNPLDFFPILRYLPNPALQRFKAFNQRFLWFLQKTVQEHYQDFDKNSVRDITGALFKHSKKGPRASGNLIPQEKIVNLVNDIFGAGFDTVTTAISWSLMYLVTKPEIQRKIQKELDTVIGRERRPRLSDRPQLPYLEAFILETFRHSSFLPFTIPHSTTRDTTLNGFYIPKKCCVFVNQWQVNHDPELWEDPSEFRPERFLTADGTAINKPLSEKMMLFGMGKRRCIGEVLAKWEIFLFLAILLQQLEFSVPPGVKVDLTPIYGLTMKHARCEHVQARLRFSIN
Summary of the method: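 Luminescent readout of luciferin formed from Luciferin-ME by human CYP1A2; data normalized against complete inhibition by 57 uM furafylline. Enzyme 20nM, substrate 100uM at Km, 100mM KPO4 buffer, 60 min reaction at room temperature.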

[3] = NFAT Signaling Pathway (AID 444; active = well fitted curve in either direction with a large enough effect, not every such curve was filed as active;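 note: carbachol stimulus at about its EC50 of 1 µM final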); settings: Jurkat NFAT-bla M1, carbachol, beta-lactamase ratio, 5 h; at 7.69 µM (top of the series) unless noted
Summary of the method: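 Read-out: CCF4 FRET ratio (460 nm/530 nm) after 1 h RT dye loading, used for %activity and AC50 from titration series. Cells: Jurkat NFAT-β-lactamase/M1 line, treated with compound plus 1 uM carbachol for 5 h, 37 °C.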

[4] = Stat Signaling Pathway (AID 446; active = well fitted curve in either direction with a large enough effect, not every such curve was filed as active;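 note: ME-180 cervical cancer cells given 40 pM IL-6 alongside compound; SIE-controlled beta-lactamase reporter measured as 460/530 nm FRET emission ratio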); settings: ME-180 SIE beta-lactamase reporter, IL-6 stimulated, 5 h; at 7.69 µM (top of the series) unless noted
Summary of the method: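 Screening format detects activators and inhibitors alike: ME-180 SIE-bla cells stimulated at 40 pM IL-6 for 5 hrs with compound, then dual-emission beta-lactamase read at 405 nm excitation.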

[5] = target: Glucocorticoid receptor (Homo sapiens) (UniProt P04150); assay: GR-GFP Redistribution (AID 450;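 active = compounds whose dose series gives a full or clear partial fitted curve of increased nuclear translocation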; note: potency is the fitted concentration of half-maximal effect); settings: U2OS GR-GFP nuclear translocation, laser cytometry, 2 h
Sequence of Glucocorticoid receptor (Homo sapiens) (P04150 whole entry, looked up, the tested form may be a part): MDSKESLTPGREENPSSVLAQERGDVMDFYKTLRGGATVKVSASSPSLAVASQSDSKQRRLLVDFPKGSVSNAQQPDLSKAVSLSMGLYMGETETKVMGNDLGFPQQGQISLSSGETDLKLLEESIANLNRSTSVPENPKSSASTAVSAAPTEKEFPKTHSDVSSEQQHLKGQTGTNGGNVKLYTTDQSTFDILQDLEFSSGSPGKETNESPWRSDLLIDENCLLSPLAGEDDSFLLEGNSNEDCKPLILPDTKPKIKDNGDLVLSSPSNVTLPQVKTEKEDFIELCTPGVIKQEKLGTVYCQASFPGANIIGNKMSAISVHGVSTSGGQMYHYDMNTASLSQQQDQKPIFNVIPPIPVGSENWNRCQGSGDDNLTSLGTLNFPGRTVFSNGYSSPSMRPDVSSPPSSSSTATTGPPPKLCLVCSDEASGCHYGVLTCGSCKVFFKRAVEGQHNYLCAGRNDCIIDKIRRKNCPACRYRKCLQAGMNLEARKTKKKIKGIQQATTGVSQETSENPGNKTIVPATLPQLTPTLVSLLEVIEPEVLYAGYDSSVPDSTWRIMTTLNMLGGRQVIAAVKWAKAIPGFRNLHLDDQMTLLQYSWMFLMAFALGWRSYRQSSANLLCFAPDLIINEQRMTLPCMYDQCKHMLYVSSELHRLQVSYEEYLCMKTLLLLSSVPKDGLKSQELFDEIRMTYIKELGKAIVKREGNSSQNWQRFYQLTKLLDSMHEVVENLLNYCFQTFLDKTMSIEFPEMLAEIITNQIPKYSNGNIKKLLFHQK

[6] = target: 3',5'-cyclic-AMP phosphodiesterase 4B (Homo sapiens) (UniProt Q07343); assay: qHTS Assay for Inhibitors of PDE-IV (AID 607; active = well fitted activation curve with a large enough effect in the main read-out, with a control signal flat, not every such curve was filed as active); settings: HEK293 ACTOne CNG channel cells, membrane potential fluorescence; series mostly up to 22.9 µM
Sequence of 3',5'-cyclic-AMP phosphodiesterase 4B (Homo sapiens) (Q07343 whole entry, looked up): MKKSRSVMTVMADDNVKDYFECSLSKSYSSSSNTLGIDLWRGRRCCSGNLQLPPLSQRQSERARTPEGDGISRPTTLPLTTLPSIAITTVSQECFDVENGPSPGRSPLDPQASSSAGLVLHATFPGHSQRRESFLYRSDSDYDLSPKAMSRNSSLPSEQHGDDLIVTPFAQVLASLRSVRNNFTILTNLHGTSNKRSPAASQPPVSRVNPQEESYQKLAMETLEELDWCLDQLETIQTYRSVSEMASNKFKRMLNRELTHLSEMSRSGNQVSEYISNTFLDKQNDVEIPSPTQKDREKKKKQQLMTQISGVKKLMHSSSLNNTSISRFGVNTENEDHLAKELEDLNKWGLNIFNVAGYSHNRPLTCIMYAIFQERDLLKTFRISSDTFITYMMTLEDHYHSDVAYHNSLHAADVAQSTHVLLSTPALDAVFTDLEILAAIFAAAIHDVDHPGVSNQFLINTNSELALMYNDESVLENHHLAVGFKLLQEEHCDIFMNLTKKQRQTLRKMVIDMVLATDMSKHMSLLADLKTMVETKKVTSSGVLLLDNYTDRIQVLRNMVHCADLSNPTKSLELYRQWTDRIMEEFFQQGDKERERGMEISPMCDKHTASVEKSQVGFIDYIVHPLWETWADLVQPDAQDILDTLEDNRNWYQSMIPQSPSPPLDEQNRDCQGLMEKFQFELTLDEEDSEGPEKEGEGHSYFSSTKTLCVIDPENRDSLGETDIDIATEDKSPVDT
Summary of the method: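 The readout is membrane depolarisation from a cAMP-sensing CNG channel, detected with a potential dye at ex 535/em 590. Cells were HEK293-derived (endogenous PDE-IV) at 1000 cells/well, titrated up to 22.9 uM final.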

[7] = target: Guanine nucleotide-binding protein G(i) subunit alpha-1 (Homo sapiens) (UniProt P63096); assay: qHTS Assay for Inhibitors of RGS12 GoLoco Motif Activity (Green Fluorophore) (AID 879); settings: Galphai1/FITC-RGS12 GoLoco peptide, fluorescence polarization; series mostly up to 57.1 µM;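 note: negative values mean loss of peptide binding seen as reduced polarization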
Summary of the method: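 Fluorescence polarization assay: 50 nM Gαi1 with 10 nM FITC-labeled RGS12 GoLoco peptide in 10 mM Tris pH 7.5, 150 mM NaCl, 0.1 mM GDP, 0.05% NP40, 10 min at room temperature with compound.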

[8] = target: Cytochrome P450 3A4 (Homo sapiens) (UniProt P08684); assay: qHTS Assay for Activators of Cytochrome P450 3A4 (AID 885); settings: recombinant CYP3A4, Luciferin-PPXE luminescence, 60 min; series mostly up to 57.1 µM; note: nearly all actives have a fitted effect of over 65% in size
Sequence of Cytochrome P450 3A4 (Homo sapiens) (P08684 whole entry, looked up): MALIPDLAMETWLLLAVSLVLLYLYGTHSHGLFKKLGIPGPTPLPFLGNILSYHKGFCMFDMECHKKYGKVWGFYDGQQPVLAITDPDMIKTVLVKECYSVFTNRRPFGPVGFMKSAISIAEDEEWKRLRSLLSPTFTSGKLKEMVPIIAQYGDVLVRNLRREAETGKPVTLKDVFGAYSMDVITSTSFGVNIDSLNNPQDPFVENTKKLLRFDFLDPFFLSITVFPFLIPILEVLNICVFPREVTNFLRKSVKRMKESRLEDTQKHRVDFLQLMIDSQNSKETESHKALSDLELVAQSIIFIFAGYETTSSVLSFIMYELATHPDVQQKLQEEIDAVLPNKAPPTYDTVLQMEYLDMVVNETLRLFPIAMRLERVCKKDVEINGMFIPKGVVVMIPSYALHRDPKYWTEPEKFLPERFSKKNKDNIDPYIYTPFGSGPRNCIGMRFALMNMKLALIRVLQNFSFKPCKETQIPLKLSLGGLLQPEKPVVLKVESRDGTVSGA
Summary of the method: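 Steps: enzyme/substrate mix dispensed; compound added, 10 min RT; NADPH regeneration solution added, 60 min RT; luciferin detection buffer stops reaction; 20 min later luminescence measured.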

[9] = qHTS Assay for Identification of Small Molecule Antagonists for NFkB Signaling Pathway (AID 895; active = well fitted inhibition curve with a large enough effect in the signal ratio, with a control signal flat, not every such curve was filed as active; the % refers to the signal ratio; note: potency is the fitted concentration of half-maximal effect); settings: NFkB beta-lactamase reporter cells, FRET ratio 460/530; series mostly up to 38.3 µM
Summary of the method: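 Beta-lactamase reporter read-out (460 and 530 nm emission ratio, 405 nm excitation, 2 hrs substrate loading RT) after 5 hr stimulation with 10 pM TNF alpha in compound-treated NFkB-bla ME-180 cells in low-serum medium.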

[10] = qHTS Assay for Identification of Small Molecule Agonists for Thrombopoietin (TPO) Signaling Pathway (AID 917); settings: TPO signaling pathway reporter cells, agonist qHTS; series mostly up to 38.5 µM
Summary of the method: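 Reporter: GpIIb promoter–luciferase in murine Ba/F3 expressing human TPO receptor. Pre-starved of IL-3 overnight; compounds with 26 pM TPO, 24 hrs, 37 C/5% CO2; luminescence read.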

[11] = target: Pyruvate kinase (Leishmania mexicana) (UniProt Q27686); assay: qHTS Validation Assay for Inhibitors of Leishmania Mexicana Pyruvate Kinase (AID 945); settings: purified L. mexicana pyruvate kinase, enzyme activity, E451W mutant enzyme; series mostly up to 57.5 µM
Sequence of Pyruvate kinase (Leishmania mexicana) (Q27686 2-499 E452W): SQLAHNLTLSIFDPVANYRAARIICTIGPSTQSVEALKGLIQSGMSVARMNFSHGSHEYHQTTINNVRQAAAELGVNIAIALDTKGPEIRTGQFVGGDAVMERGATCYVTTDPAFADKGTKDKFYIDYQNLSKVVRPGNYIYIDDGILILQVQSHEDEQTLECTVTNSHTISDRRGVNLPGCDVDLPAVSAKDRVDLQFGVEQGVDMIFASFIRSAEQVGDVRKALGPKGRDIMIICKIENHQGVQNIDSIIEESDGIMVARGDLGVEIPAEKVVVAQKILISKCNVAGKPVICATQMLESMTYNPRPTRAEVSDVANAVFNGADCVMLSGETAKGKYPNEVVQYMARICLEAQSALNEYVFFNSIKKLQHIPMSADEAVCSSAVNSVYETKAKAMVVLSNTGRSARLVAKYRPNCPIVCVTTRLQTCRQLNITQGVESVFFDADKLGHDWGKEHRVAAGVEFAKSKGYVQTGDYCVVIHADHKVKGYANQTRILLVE
Summary of the method: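 Luminescent ATP detection (PKLight) after a 1 h room-temperature reaction of 0.2 nM LmPYK E451W mutant with 0.5 mM PEP and 0.1 mM ADP at pH 7.2. Activity is normalized to DMSO-only control wells.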

[12] = target: Pyruvate kinase PKM (Homo sapiens) (UniProt P14618); assay: qHTS Assay for Activators of Human Muscle Pyruvate Kinase (AID 954; active = well fitted curve in the direction sought with a large enough effect, not every such curve was filed as active); settings: purified human muscle pyruvate kinase, luciferase-coupled luminescence, 1 h; series mostly up to 57.5 µM
Sequence of Pyruvate kinase PKM (Homo sapiens) (P14618 whole entry, looked up): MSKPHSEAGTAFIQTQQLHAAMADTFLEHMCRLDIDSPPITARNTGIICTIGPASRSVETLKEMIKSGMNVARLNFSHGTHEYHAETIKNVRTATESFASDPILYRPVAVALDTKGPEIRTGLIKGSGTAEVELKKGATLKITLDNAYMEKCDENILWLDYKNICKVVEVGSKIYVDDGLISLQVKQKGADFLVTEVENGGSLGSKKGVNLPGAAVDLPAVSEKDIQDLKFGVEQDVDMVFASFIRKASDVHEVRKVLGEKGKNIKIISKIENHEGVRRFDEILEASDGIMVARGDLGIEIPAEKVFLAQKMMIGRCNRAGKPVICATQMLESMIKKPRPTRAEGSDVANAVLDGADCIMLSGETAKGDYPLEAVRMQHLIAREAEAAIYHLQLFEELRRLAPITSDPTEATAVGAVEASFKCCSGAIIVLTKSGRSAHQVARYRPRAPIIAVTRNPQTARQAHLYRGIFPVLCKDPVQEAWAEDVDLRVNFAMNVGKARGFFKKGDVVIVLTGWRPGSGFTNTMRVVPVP
Summary of the method: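 Reaction: 0.1 nM purified PKM2 with 0.5 mM phosphoenolpyruvate and 0.1 mM ADP, room temperature, 1 h. Readout: luciferase-based ATP luminescence after stop reagent. Activators judged against a 0.3 nM enzyme column.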

[13] = target: Alpha-galactosidase A (Homo sapiens) (UniProt P06280); assay: Counterscreen for Glucocerebrosidase Inhibitors: qHTS Assay for Human alpha-Galactosidase at pH 4.5 (AID 992); settings: purified enzyme, fluorogenic substrate; series mostly up to 76.9 µM
Sequence of Alpha-galactosidase A (Homo sapiens) (P06280 whole entry, looked up): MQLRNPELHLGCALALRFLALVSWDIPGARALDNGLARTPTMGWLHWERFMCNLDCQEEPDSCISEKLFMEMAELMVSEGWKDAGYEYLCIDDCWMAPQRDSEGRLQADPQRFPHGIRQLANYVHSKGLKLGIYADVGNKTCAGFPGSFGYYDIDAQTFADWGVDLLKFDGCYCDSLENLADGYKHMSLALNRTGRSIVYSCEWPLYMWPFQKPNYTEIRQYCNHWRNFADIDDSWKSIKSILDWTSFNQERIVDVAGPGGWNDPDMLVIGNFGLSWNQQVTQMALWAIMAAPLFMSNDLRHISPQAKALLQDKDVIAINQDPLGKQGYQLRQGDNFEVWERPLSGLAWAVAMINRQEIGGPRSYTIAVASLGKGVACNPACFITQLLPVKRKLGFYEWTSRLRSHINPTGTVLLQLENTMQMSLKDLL
Summary of the method: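 Concentration-response curves (0.7 nM to 77 uM final) were modeled with the Hill equation to give AC50. Reactions: 2 nM enzyme, 80 uM fluorogenic alpha-galactoside, pH 4.5 citric acid buffer, 20 min, room temperature.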

[14] = target: alpha-glucosidase (Oryza sativa, rice) (UniProt Q653V4); assay: Counterscreen for Glucocerebrosidase Inhibitors: qHTS Assay for Rice alpha-Glucosidase at pH 5.0 (AID 997); settings: rice alpha-glucosidase enzyme activity; series mostly up to 76.9 µM
Summary of the method: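 Rice alpha-glucosidase (4 nM final) with 400 uM 4-methylumbelliferyl-alpha-D-glucopyranoside in citrate buffer pH 5.0, 20 min at room temperature, stopped at pH 10; fluorescence 365/440 nm, compounds 0.7 nM–77 uM, AC50 from Hill fits.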

[15] = target: Glucocorticoid receptor (Homo sapiens) (UniProt P04150); assay: GR-EFC Redistribution (AID 451; calls by dose curve; note: potency is the fitted concentration of half-maximal effect); settings: CHO-K1 GR-EFC translocation, beta-gal luminescence, 2 h
Summary of the method: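 Translocation of GR-ED fusion to nuclear EA restores b-gal, read by luminescence after 1 h room-temperature detection. Engineered CHO-K1 biosensor cells, 1,000/well, exposed 2 h at 37 C to titrations up to 46 uM final.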

[16] = target: Mitogen-activated protein kinase 10 (Mus musculus) (UniProt Q61831); assay: JNK3 AlphaScreen Assay (AID 530; active = well fitted curve in either direction with a large enough effect, not every such curve was filed as active;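 note: kinase came from lysate of stimulated human HepG2 cells; signal reports phosphorylation of biotinylated GST-cJun 1-79 at Ser73 with 10 µM ATP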); settings: JNK3 lysate, c-Jun phosphorylation; series mostly up to 57.1 µM
Summary of the method: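 Compound titrations were preincubated 15 minutes at room temperature with substrate, antibody and pre-activated JNK3-containing HepG2 lysate. Reactions were started with 10 uM ATP and stopped with EDTA-containing bead buffer for AlphaScreen detection.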

[17] = target: Muscarinic acetylcholine receptor M1 (Rattus norvegicus) (UniProt P08482); assay: qHTS Assay for Antagonists of Acetylcholine Muscarinic M1 Receptor: Kinetic Measurement of Intracellular Calcium Response (AID 943); settings: M1-expressing cells, kinetic intracellular calcium fluorescence; series mostly up to 35.3 µM; note: nearly all actives have a fitted effect of over 75% in size; note: potency is the fitted concentration of half-maximal effect;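 for activity change, negative = inhibition: Fluo-4 calcium signal as peak divided by basal fluorescence over 4 min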
Sequence of Muscarinic acetylcholine receptor M1 (Rattus norvegicus) (P08482 whole entry, looked up): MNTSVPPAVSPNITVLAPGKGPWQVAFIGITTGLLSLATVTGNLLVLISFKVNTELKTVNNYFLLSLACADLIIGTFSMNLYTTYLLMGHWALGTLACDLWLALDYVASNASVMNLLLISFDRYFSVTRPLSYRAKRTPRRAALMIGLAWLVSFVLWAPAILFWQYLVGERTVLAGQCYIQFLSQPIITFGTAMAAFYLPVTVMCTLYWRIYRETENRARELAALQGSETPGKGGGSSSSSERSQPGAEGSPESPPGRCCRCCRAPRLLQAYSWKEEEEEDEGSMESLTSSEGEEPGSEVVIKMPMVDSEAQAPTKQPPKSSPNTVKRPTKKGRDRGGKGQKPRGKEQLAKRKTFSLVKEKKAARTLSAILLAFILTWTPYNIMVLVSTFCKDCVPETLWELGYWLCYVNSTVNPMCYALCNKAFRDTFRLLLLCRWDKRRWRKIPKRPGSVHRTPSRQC
Summary of the method: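 Rat M1-CHO cells, 2000/well, overnight → Fluo-4 no-wash dye with probenecid, 1 h 37C → compound 10 min, room temp → basal read 6 s → carbachol EC80 (100 nM) → 4 min kinetic read; peak/basal.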

[18] = target: Muscarinic acetylcholine receptor M1 (Rattus norvegicus) (UniProt P08482); assay: qHTS Assay for Antagonists of Acetylcholine Muscarinic M1 Receptor: Measurement of IP-One Response (AID 944); settings: CHO-M1 cells, IP-One HTRF, antagonist mode; series mostly up to 46.1 µM; note: nearly all actives have a fitted effect of over 75% in size; note: potency is the fitted concentration of half-maximal effect
Summary of the method: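 M1-CHO (rat), 2000 cells/well, overnight recovery; cpd 10 min; carbachol EC80 (200 nM), 30 min, HEPES buffer + 50 mM LiCl pH 7.4; IP-One HTRF, Ex 337, Em 620/665 nm.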

[19] = target: Cytochrome P450 2D6 (Homo sapiens) (UniProt P10635); assay: qHTS Assay for Inhibitors and Substrates of Cytochrome P450 2D6 (AID 891); settings: recombinant CYP2D6, luciferin-ME EGE luminescence; series mostly up to 11.4 µM; note: nearly all actives have a fitted effect of over 60% in size; note: potency is the fitted concentration of half-maximal effect;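 for activity change, negative = inhibition: luciferin methyl ether substrate demethylated by CYP2D6 with NADPH regeneration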
Sequence of Cytochrome P450 2D6 (Homo sapiens) (P10635 whole entry, looked up): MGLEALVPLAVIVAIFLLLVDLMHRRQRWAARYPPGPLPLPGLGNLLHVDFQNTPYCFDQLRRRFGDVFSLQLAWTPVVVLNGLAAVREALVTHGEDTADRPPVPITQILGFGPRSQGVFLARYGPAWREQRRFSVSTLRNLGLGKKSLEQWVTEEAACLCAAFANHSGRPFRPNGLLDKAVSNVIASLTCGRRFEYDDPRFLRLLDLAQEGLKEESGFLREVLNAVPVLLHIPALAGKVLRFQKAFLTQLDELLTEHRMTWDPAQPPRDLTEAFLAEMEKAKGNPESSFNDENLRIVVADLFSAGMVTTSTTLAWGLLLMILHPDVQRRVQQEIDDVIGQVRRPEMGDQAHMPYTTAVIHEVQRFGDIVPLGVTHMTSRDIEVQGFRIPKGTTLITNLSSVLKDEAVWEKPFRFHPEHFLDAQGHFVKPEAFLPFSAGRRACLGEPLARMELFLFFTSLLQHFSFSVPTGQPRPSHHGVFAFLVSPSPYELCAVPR
Summary of the method: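 Human CYP2D6 (5 nM) with 30 uM Luciferin-ME EGE (at Km) in 100 mM KPO4, compound preincubated 10 min, then NADPH regeneration system for 60 min at room temperature. Luciferin read by luminescence; normalized to 1.43 uM quinidine.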

Row | SMILES | activity change, negative = inhibition [1] | Potency [2] | activity change, negative = inhibition [3] | activity, negative = inhibition [4] | Potency [5] [µM] | outcome [6] | outcome [7] | Potency [8] | Potency [9] | outcome [10] | outcome [11] | outcome [12] | outcome [13] | outcome [14] | Potency [15] [µM] | Potency [16] | Potency [17] | Potency [18] | Potency [19]
1 | C[N+]1(C)CCc2cc3c(cc2[C@@H]1[C@@H]1OC(=O)c2c1ccc1c2OCO1)OCO3 | -3.72% [at 38 µM] | inactive | -11.8% [at 38 µM] | 13.3% [at 38 µM] | > 46 | inactive | inactive | inactive | inactive | inactive | inactive | inactive | inactive | inactive |  |  |  |  | 
2 | C[N+]1(C)C2CC(OC(=O)C(CO)c3ccccc3)CC1[C@@H]1O[C@H]21 (some centres not stated) | -8.85% [at 38 µM] and -6.94% [at 38 µM] | inactive | -56.8% [at 38 µM] (active) | 5.12% [at 38 µM] and -2.5% [at 38 µM] | > 46 |  | inactive | inactive | inactive | inactive | inactive | inactive | inactive | inactive | > 46 | inactive |  |  | 
3 | CCNC(=O)[C@@H]1O[C@@H](n2cnc3c(N)ncnc32)[C@@H](O)[C@H]1O | -6.61% [at 38 µM] | inactive | -9.11% [at 38 µM] | 24.4% [at 38 µM] | > 46 |  | inactive |  | inactive | inactive | inactive | inactive | inactive | inactive | > 46 |  | inactive | inactive | 
4 | CC(=O)c1c(O)c(C)c(O)c(Cc2c(O)c3c(c(C(=O)/C=C\c4ccccc4)c2O)OC(C)(C)C=C3)c1O | -26.6% [at 38 µM] | 12.6 µM (active) and 31.6 µM (active) |  | -35.6% [at 38 µM] | > 46 | inactive | inactive | inactive | 0.794 µM (active) |  | inactive | inactive | inactive | inactive | > 46 | inactive | inactive | inactive | inactive
5 | N[C@H](Cn1oc(=O)[nH]c1=O)C(=O)O | 0.495% [at 38 µM] | inactive | -2.78% [at 38 µM] | 6.66% [at 38 µM] | > 46 | inactive |  |  |  |  |  |  |  |  |  | inactive |  |  | inactive
6 | C[C@@]12CC[C@H]3[C@@H](CC=C4C[C@H](OS(=O)(=O)O)CC[C@]43C)[C@H]1CCC2=O | -6.95% [at 38 µM] | inactive | -0.252% [at 38 µM] | -15.3% [at 38 µM] | > 46 | inactive | inactive |  | inactive | inactive | inactive | inactive | inactive | inactive | > 46 | inactive | inactive | inactive | 
7 | CC(C)N[C@@H](C)Cc1ccc(I)cc1 | 17.5% [at 38 µM] | 10 µM (active) | -29.8% [at 38 µM] | -4.05% [at 38 µM] | > 46 |  | inactive |  |  | inactive | inactive | inactive | inactive | inactive |  |  | 8.91 µM (active) | 14.1 µM (active) | 
8 | CCN(CC)c1ncnc2c1ncn2[C@@H]1O[C@@H](COP(=O)(O)OP(=O)(O)C(Br)(Br)P(=O)(O)O)[C@H](O)[C@@H]1O | 6.32% [at 38 µM] | inactive | 8.54% [at 38 µM] | -1.38% [at 38 µM] | > 46 | inactive | inactive |  |  | inactive | inactive | inactive | inactive | inactive | > 46 | inactive | inactive | inactive | 
9 | CN1C[C@@H](CS(=O)(=O)N(C)C)C[C@H]2c3cccc4c3c(cn4C)C[C@@H]21 | 2.96% [at 38 µM] | 25.1 µM (active) | 4.13% [at 38 µM] | -10.8% [at 38 µM] | > 46 | inactive |  |  | inactive | inactive | inactive | inactive | inactive | inactive | > 46 | inactive |  | inactive | 3.98 µM (active)
10 | COC(=O)[C@H](N)CCCN=C(N)N[N+](=O)[O-] | -2.03% [at 38 µM] | inactive | 13% [at 38 µM] | 3% [at 38 µM] | > 46 | inactive | inactive |  | inactive | inactive | inactive | inactive | inactive | inactive | > 46 | inactive |  | inactive | 
